Test results: PubChem BioAssay (NCI)
About 79,000 compounds went through this panel and 15% of them were active in at least one assay; those are over-represented in the sample as a whole. Calls of active or inactive are those of the source. No stated cut-off is given here; in the data, active means growth inhibition above about 70%; inactive means the rest.

Tests used:
[1] = NCI Yeast Anticancer Drug Screen. Data for the mec2-1 strain (AID 157); conditions: S. cerevisiae mec2-1 strain, stronger effect = higher value
How it was run: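 Strain: mec2-1 (DNA repair/cell cycle alteration). Compound exposure, then growth measured; inhibition expressed relative to vehicle.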

[2] = NCI Yeast Anticancer Drug Screen. Data for the sgs1 mgt1 strain (AID 161);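 further: 0% = growth of cultures given vehicle only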; conditions: S. cerevisiae sgs1 mgt1 strain, stronger effect = higher value
How it was run: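 Read-out: growth inhibition vs vehicle controls. Cells: mutant yeast strain deficient in DNA damage repair.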

[3] = NCI Yeast Anticancer Drug Screen. Data for the CLN2oe strain (AID 163);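 further: 0% = growth of vehicle-only control cultures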; conditions: S. cerevisiae CLN2oe strain, stronger effect = higher value
How it was run: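 Growth of a genetically modified yeast strain is measured after compound exposure and compared with cultures given vehicle alone.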

[4] = NCI Yeast Anticancer Drug Screen. Data for the cln2 rad14 strain (AID 165);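 further: 0% = growth equal to vehicle treated cultures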; conditions: S. cerevisiae cln2 rad14 strain, stronger effect = higher value
How it was run: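 Compounds are applied to the cln2 rad14 yeast strain, and growth is then compared with that of vehicle-treated cultures to give inhibition.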

[5] = NCI Yeast Anticancer Drug Screen. Data for the bub3 strain (AID 167); conditions: S. cerevisiae bub3 mutant strain, stronger effect = higher value
How it was run: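 Inhibition values come from growth of compound-treated mutant yeast normalised to vehicle-treated controls.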

[6] = NCI Yeast Anticancer Drug Screen. Data for the wt2 strain (AID 169);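 further: 0% = growth of vehicle-treated yeast cultures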; conditions: S. cerevisiae wt2 strain growth inhibition, stronger effect = higher value
How it was run: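 This strain belongs to a panel of yeast strains with defined genetic alterations in DNA damage repair or cell cycle control. Compounds are applied, and growth inhibition is measured against vehicle-treated cultures.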

[7] = NCI Yeast Anticancer Drug Screen. Data for the mlh1 strain (AID 171);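 further: 0% = growth of vehicle-treated control cultures of the same strain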; conditions: S. cerevisiae mlh1 strain growth inhibition, stronger effect = higher value
How it was run: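 Growth of the mutant yeast strain after compound exposure, expressed as inhibition relative to vehicle-only controls.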

[8] = NCI Yeast Anticancer Drug Screen. Data for the mlh1 rad18 strain (AID 175); conditions: S. cerevisiae mlh1 rad18 strain growth inhibition, stronger effect = higher value
How it was run: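 Read-out is yeast growth inhibition, calculated against vehicle-only controls. The compound was applied to a strain engineered with DNA damage repair alterations.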

[9] = NCI Yeast Anticancer Drug Screen. Data for the rad18 strain (AID 177); conditions: S. cerevisiae rad18 mutant growth inhibition, stronger effect = higher value
How it was run: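 Growth of the mutant yeast strain after compound exposure, normalised to vehicle-only cultures.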

[10] = NCI Yeast Anticancer Drug Screen. Data for the rad52 strain (AID 147);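 further: 0% = growth of vehicle-treated control cultures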; conditions: S. cerevisiae rad52 mutant growth inhibition, stronger effect = higher value
How it was run: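 Compounds are applied to a genetically defined yeast strain lacking normal DNA damage repair, and inhibition of growth is expressed relative to cultures given vehicle only.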

[11] = NCI Yeast Anticancer Drug Screen. Data for the wt1 strain (AID 149);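 further: 0% = growth of vehicle-treated wt1 cultures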; conditions: S. cerevisiae wt1 strain (SPY 50644) growth inhibition, stronger effect = higher value
How it was run: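 Vehicle-normalised growth inhibition; strain wt1; compound exposure.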

[12] = NCI Yeast Anticancer Drug Screen. Data for the rad50EPP+ strain (AID 151);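 further: 0% = growth of vehicle-treated control cultures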; conditions: S. cerevisiae rad50 mutant strain, stronger effect = higher value
How it was run: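 Compounds were applied to the rad50EPP+ yeast strain, which bears a defined DNA repair alteration, and growth inhibition was determined relative to vehicle-treated cultures.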

[13] = NCI Yeast Anticancer Drug Screen. Data for the rad50 strain (AID 155);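 further: 0% = growth of vehicle-only cultures of the same strain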; conditions: S. cerevisiae rad50 strain growth inhibition, stronger effect = higher value
How it was run: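 A DNA repair-deficient yeast mutant serves as the test organism; compound-induced growth inhibition is calculated against vehicle-treated cells.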

[14] = NCI Yeast Anticancer Drug Screen. Data for the rad14 strain (AID 159);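 further: 0% = growth of vehicle-treated control cultures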; conditions: S. cerevisiae rad14 strain growth inhibition, stronger effect = higher value
How it was run: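 Vehicle-treated cultures served as the baseline for growth inhibition of a DNA repair-mutant yeast strain exposed to each compound.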

[15] = NCI Yeast Anticancer Drug Screen. Data for the sgs1 strain (AID 173);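 further: 0% = growth of vehicle-only control cultures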; conditions: S. cerevisiae sgs1 mutant, stronger effect = higher value
How it was run: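 Growth of a yeast strain bearing a defined genetic alteration is measured after compound treatment. Inhibition is expressed relative to vehicle-only controls.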

[16] = NCI Yeast Anticancer Drug Screen. Data for the mgt1 strain (AID 153); conditions: S. cerevisiae mgt1 mutant growth inhibition, stronger effect = higher value
How it was run: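 Strain: mgt1 yeast, one of a set carrying defined DNA damage repair or cell cycle control alterations. Compound-treated growth compared with vehicle.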

[17] = at 5.0 µM (retest, dose inferred, filed as 0.5)
[18] = at 50.0 µM (retest, dose inferred, filed as 5.0)

Measured: growth inhibition

CCCCN(CCCC)c1ccc(N=Nc2ccc(S(=O)(=O)O)cc2)cc1
active: [1]; at 100.0 µM 97% | [2]; [18] 98% | [2]; at 50.0 µM 91.7% | [3]; at 33.0 µM 97% | [3]; at 100.0 µM 96% | [4]; [18] 98% | [4]; at 50.0 µM 88.7% | [5]; at 11.0 µM 71% | [5]; at 33.0 µM 94% | [5]; [18] 96% | [5]; at 50.0 µM 89.8% | [5]; at 100.0 µM 95% | [6]; at 11.0 µM 89% | [6]; at 33.0 µM 97% | [6]; at 100.0 µM 97% | [7]; at 11.0 µM 82% | [7]; at 33.0 µM 94% | [7]; at 100.0 µM 94% | [8]; [18] 99% | [8]; at 50.0 µM 88.2% | [9]; at 33.0 µM 90% | [9]; at 100.0 µM 92%
inactive: [2]; [17] -48% | [3]; at 1.2 µM 12% | [3]; at 3.7 µM -15% | [3]; at 11.0 µM -8% | [4]; [17] 20% | [5]; at 1.2 µM 34% | [5]; at 3.7 µM 55% | [5]; [17] -2% | [6]; at 1.2 µM -7% | [6]; at 3.7 µM 39% | [7]; at 1.2 µM 1% | [7]; at 3.7 µM 18% | [8]; [17] 51% | [9]; at 1.2 µM -18% | [9]; at 3.7 µM 0% | [9]; at 11.0 µM 8%

N#C/C(=C\NC(=S)Nc1ccc(S(N)(=O)=O)cc1)C(=O)c1ccc2ccccc2c1
inactive: [10]; at 1.2 µM -2% | [10]; at 3.7 µM -1% | [10]; at 11.0 µM 0% | [10]; at 33.0 µM -3% | [10]; at 100.0 µM 3% | [11]; at 1.2 µM 2% | [11]; at 3.7 µM 3% | [11]; at 11.0 µM 1% | [11]; at 33.0 µM 1% | [11]; at 100.0 µM 3% | [12]; at 1.2 µM -1% | [12]; at 3.7 µM -3% | [12]; at 11.0 µM 0% | [12]; at 33.0 µM 0% | [12]; at 100.0 µM -2% | [13]; at 1.2 µM -5% | [13]; at 3.7 µM -16% | [13]; [17] 57% | [13]; at 11.0 µM -18% | [13]; at 33.0 µM -2% | [13]; at 50.0 µM -13.3% | [13]; at 100.0 µM -1% | [1]; at 1.2 µM 0% | [1]; at 3.7 µM 2% | [1]; at 11.0 µM 2% | [1]; at 33.0 µM 5% | [1]; at 50.0 µM -3.5% | [1]; at 100.0 µM -1% | [14]; at 1.2 µM -1% | [14]; at 3.7 µM -1% | [14]; at 11.0 µM 1% | [14]; at 33.0 µM 2% | [14]; at 100.0 µM 6% | [2]; [17] 25% | [2]; at 50.0 µM -13.2% | [3]; at 1.2 µM -2% | [3]; at 3.7 µM -4% | [3]; at 11.0 µM -4% | [3]; at 33.0 µM 0% | [3]; at 100.0 µM -1% | [4]; at 50.0 µM 39.2% | [5]; at 1.2 µM -2% | [5]; at 3.7 µM -1% | [5]; at 11.0 µM -2% | [5]; at 33.0 µM -3% | [5]; at 50.0 µM -16.1% | [5]; at 100.0 µM -3% | [6]; at 1.2 µM -1% | [6]; at 3.7 µM -1% | [6]; at 11.0 µM -1% | [6]; at 33.0 µM 0% | [6]; at 100.0 µM -1% | [7]; at 1.2 µM -1% | [7]; at 3.7 µM 1% | [7]; at 11.0 µM 1% | [7]; at 33.0 µM 3% | [7]; at 100.0 µM 5% | [15]; at 1.2 µM 0% | [15]; at 3.7 µM 2% | [15]; at 11.0 µM 0% | [15]; at 33.0 µM 7% | [15]; at 100.0 µM 9% | [8]; at 50.0 µM 22.1% | [9]; at 1.2 µM -9% | [9]; at 3.7 µM -1% | [9]; at 11.0 µM 0% | [9]; at 33.0 µM -1% | [9]; at 100.0 µM 5%
active: [13]; [18] 97% | [1]; [17] 87% | [1]; [18] 95% | [2]; [18] 96% | [4]; [17] 92% | [4]; [18] 78% | [5]; [17] 99% | [5]; [18] 91% | [8]; [17] 84% | [8]; [18] 97%

COc1cccc(/C=C2\S/C(=N/Nc3nc(-c4ccc([N+](=O)[O-])cc4)cs3)NC2=O)c1O
active: [10]; at 33.0 µM 72% | [10]; at 100.0 µM 80% | [13]; at 33.0 µM 73% | [13]; [18] 84% | [13]; at 50.0 µM 97% | [13]; at 100.0 µM 80% | [1]; at 33.0 µM 79% | [1]; at 50.0 µM 94.2% | [1]; at 100.0 µM 83% | [2]; [18] 76% | [2]; at 50.0 µM 95.7% | [3]; at 33.0 µM 90% | [3]; at 100.0 µM 93% | [4]; [18] 85% | [4]; at 50.0 µM 76.7% | [5]; [17] 82% | [5]; at 33.0 µM 90% | [5]; [18] 97% | [5]; at 50.0 µM 97% | [5]; at 100.0 µM 94% | [6]; at 11.0 µM 76% | [6]; at 33.0 µM 94% | [6]; at 100.0 µM 92% | [7]; at 100.0 µM 74% | [15]; at 33.0 µM 77% | [15]; at 100.0 µM 76% | [8]; [18] 89% | [8]; at 50.0 µM 95.3% | [9]; at 11.0 µM 72% | [9]; at 33.0 µM 93% | [9]; at 100.0 µM 92%
inactive: [10]; at 1.2 µM 15% | [10]; at 3.7 µM 21% | [10]; at 11.0 µM 58% | [11]; at 1.2 µM -78% | [11]; at 3.7 µM 7% | [11]; at 11.0 µM 22% | [11]; at 33.0 µM 42% | [11]; at 100.0 µM 57% | [16]; at 1.2 µM 9% | [16]; at 3.7 µM 23% | [16]; at 11.0 µM 39% | [16]; at 33.0 µM 59% | [16]; at 100.0 µM 56% | [13]; at 1.2 µM 2% | [13]; at 3.7 µM 11% | [13]; [17] -1% | [13]; at 11.0 µM 43% | [1]; at 1.2 µM 1% | [1]; at 3.7 µM 12% | [1]; [17] -4% | [1]; at 11.0 µM 39% | [1]; [18] 52% | [14]; at 1.2 µM 0% | [14]; at 3.7 µM 3% | [14]; at 11.0 µM 6% | [14]; at 33.0 µM 20% | [14]; at 100.0 µM 43% | [2]; [17] 0% | [3]; at 1.2 µM 6% | [3]; at 3.7 µM 25% | [3]; at 11.0 µM 63% | [4]; [17] 33% | [5]; at 1.2 µM 7% | [5]; at 3.7 µM 33% | [5]; at 11.0 µM 62% | [6]; at 1.2 µM -2% | [6]; at 3.7 µM 23% | [7]; at 1.2 µM -1% | [7]; at 3.7 µM 6% | [7]; at 11.0 µM 30% | [7]; at 33.0 µM 63% | [15]; at 1.2 µM 5% | [15]; at 3.7 µM 19% | [15]; at 11.0 µM 50% | [8]; [17] 10% | [9]; at 1.2 µM 10% | [9]; at 3.7 µM 25%
